# Hits are enriched below; roughly 7.3% of the tested compounds scored in any of these assays.
# NPC1 prom act – activates the NPC1 promoter | Huh7 NPC1 promoter luciferase reporter, 24 h | Potency, µM (series often up to 9.22 µM), inactives show at the top dose activation, hits mostly activators | 320,000 compounds, 2.4% hits | AID 485313; note: % of control where 0% means no effect; nearly all actives have a fitted effect of over 60% in size
#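 Stably transfected Huh7 (NPC1 promoter→luciferase), 1500 cells/well in Opti-MEM + 10% FBS, 2 h settle, then compound 24 h at 37 °C. Luminescence after 10 min with Amplite reagent.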
# Rab9 promoter act – Rab9 promoter activation | 320,000 compounds, 2.8% hits | Potency, µM (top dose mostly 9.22 µM), for the others: top-dose activation, negative = inhibition, actives largely listed as activators | Huh7 Rab9 promoter-luciferase reporter, luminescence, 24 h; note: % of control where 0% means no effect; nearly all actives have a fitted effect of over 60% in size
#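 Cells were plated at 1500 per well in reduced-serum medium with 10% FBS and left 2 h. Compound in DMSO was then added for 24 h at 37 °C. Reporter signal was read by luminescence after 10 min with luciferase detection reagent.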
# ELG1 genotox – induces genotoxicity in HEK293T cells with luciferase-tagged ELG1; 330,000 compounds, 1.3% hits; HEK293T ELG1-luciferase reporter, luminescence, 16 h; Potency, µM (doses to about 46 µM), for the others: at the highest dose activity change, positive = activation, most hits filed as activators; note: % of control where 0% means no effect; nearly all actives have a fitted effect of over 60% in size
#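 Screening used a luciferase reporter fused to human ELG1 in HEK293T cells. Luminescence was read on a CCD plate imager after 16 hr exposure and 30 min ONE-Glo incubation.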
# FLuc modulator – inhibits or activates purified firefly luciferase, miR-21 counter-screen; purified FLuc, Km substrates, luminescence inhibition; P08659; 360,000 compounds, 6.9% hits; Potency, µM (top dose mostly 57.5 µM), without a hit: top-dose activity change, negative = inhibition, actives largely listed as inhibitors; AID 588342;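 note: plate controls were vehicle for no effect and reference inhibitor for full effect; nearly all actives have a fitted effect of over 55% in size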
# Target sequence (P08659 whole entry, looked up): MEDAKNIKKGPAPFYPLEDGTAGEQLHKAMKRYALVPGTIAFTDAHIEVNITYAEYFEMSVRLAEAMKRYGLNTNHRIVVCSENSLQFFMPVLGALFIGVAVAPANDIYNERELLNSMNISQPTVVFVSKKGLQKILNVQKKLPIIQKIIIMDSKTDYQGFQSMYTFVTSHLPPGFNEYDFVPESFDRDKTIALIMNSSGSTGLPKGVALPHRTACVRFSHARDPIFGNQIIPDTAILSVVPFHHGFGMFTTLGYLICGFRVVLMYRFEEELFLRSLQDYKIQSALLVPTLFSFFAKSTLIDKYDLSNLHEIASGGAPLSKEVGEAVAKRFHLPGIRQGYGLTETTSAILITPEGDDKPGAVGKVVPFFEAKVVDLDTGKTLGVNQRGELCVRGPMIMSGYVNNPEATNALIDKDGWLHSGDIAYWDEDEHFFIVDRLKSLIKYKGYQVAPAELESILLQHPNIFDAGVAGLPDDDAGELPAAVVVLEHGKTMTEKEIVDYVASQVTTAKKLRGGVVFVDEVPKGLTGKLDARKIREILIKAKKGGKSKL
#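 Biochemical qHTS of compounds, final roughly 60 µM downward over six points, against 10 nM purified firefly luciferase using Km concentrations of substrates (10 uM D-luciferin, 10 uM ATP) in Tris acetate pH 7.5 buffer; luminescence output.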
# SMN2 splice up – SMN2 splice variant enhancement. HEK293 SMN2-luciferase splicing reporter, luminescence, 30-36 h. Potency, µM (highest dose often 46.1 µM), for the others: top-dose activity change, positive = activation, hits mostly activators. 210,000 compounds, 2.8% hits. AID 1458; note: % of control where 0% means no effect; nearly all actives have a fitted effect of over 55% in size
#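 qHTS luciferase splicing reporter: luminescence rises when SMN2 exon 7 is included in transfected HEK293 cells. Compound exposure lasted 30-36 h at 37C, with 4.5 mM final sodium butyrate as control, followed by a ONE-Glo read.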
# uPA generation – blocks generation of uPA at the cell surface; cell surface uPA generation assay, qHTS; Potency, µM (top dose mostly 38.3 µM), inactives show at the highest dose activity change, negative = inhibition, most hits filed as inhibitors; 330,000 compounds, 0.31% hits; AID 540303; active = well fitted inhibition curve with a large enough effect; inconclusive = small, poorly fitted or top-dose-only effect; inactive = no such curve, though single readings can be large or run the other way; tested in mouse RAW 264.7 cells; note: % is set by controls: 0 for no effect and ±100 for the full control effect; nearly all actives have a fitted effect of over 55% in size
# Starred values were filed as active, the others as inactive; ? = inconclusive; / = not tested or not shown; [ ] = remark or other dose. Unless noted, calls come from the whole dose curve; as a rule, active = well fitted curve in the direction sought with a large enough effect; inconclusive = small, poorly fitted or top-dose-only effect, or another doubt; inactive = no such curve, though single readings can be large; an effect the other way counts as inactive or inconclusive. Potency is the fitted concentration of half-maximal effect.
SMILES,NPC1 prom act,Rab9 promoter act,ELG1 genotox,FLuc modulator,SMN2 splice up,uPA generation
O=C(CCN1C(=O)/C(=C/c2cccs2)SC1=S)N1CCCCC1,-20%,-21%,7%,15µM*,/,0%
CC(C)c1nn2c(=O)cc(COC(=O)c3ccccc3NC(=O)c3cccc(Cl)c3)nc2s1,/,/,/,-1%,/,/
CCOc1ccc(OCC)c(NC(=O)c2ccc(-c3ccccc3)s2)c1,/,/,/,3%,4%,/
COc1cc(/C=C2/C(=O)NN(c3cccc(F)c3)C2=O)ccc1OC(=O)c1ccco1,5%,1%,12%,24µM*,-13%,5%
O=[N+]([O-])c1ccc(N/N=C/c2cn(-c3ccccc3)nc2-c2ccccc2)cc1,20%,29%,?,2.7µM*,-26%,6%
CSc1nc2c(cc1C#N)CCC2,1%,-2%,0%,-1%,/,-10%
COCCSc1nnc(NC(=O)c2ccco2)s1,?,?,?,?,/,2%
CC(Oc1ccccc1)C(=O)Nc1nnc(S(=O)(=O)N(C)c2ccccc2)s1 (centres undefined),-2%,-7%,-3%,-1%,/,3%
Brc1c(CSc2nc3ccccc3o2)nc2ncccn12,?,?,?,15µM*,28%,-3%
CC(=O)c1cccc(NS(=O)(=O)c2ccc(N/C=C\C(=O)c3ccc(C)cc3)cc2)c1,-13%,-4%,2%,5%,-23%,-5%
Cc1cc(C(=O)Cn2nc(C(=O)O)c3ccccc3c2=O)c(C)n1CCc1ccc(F)cc1,3%,5%,-8%,?,/,3%
O=C(N/N=C/c1ccccn1)c1ccco1,5%,2%,6%,?,1%,3%
COC(=O)CSc1nnc(-c2ccc(OC)cc2OC)o1,3%,-1%,6%,21µM*,-1%,3%
O=C(NCC1CCCO1)c1ccccc1-c1nc(-c2ccccc2F)no1 (centres undefined),3%,-3%,1%,?,/,2%
CCCCCn1c(=O)[nH]c2cc(C(=O)NCc3ccc(OC)cc3)ccc2c1=O,/,/,/,0%,-3%,/
Cc1cc(C(=O)N/N=C/c2ccc(Cl)c([N+](=O)[O-])c2)c(C)n1-c1ccc(F)cc1,-8%,-10%,?,-11%,-21%,0%
Cc1ccc(C(=O)Nc2nnc(CC(=O)N/N=C/c3ccc(O)c(O)c3)s2)cc1,20%,-5%,6%,4.8µM*,/,8%
COc1cccc(NC(=O)/C(C#N)=C/c2c(C)n(Cc3ccccc3)c3ccccc23)c1,/,/,/,-18%,-52%,/
NC(=O)c1ccccc1NC(=O)c1ccc(-c2ccc(Br)cc2)o1,/,/,/,/,14%,/
COc1cc(C(=O)Nc2ccc(S(=O)(=O)Nc3onc(C)c3C)cc2)cc(OC)c1OC,6%,5%,0%,-2%,6%,4%
Cc1ccn2cc(-c3ccc(C)c(NS(=O)(=O)c4ccc(Cl)cc4)c3)nc2c1,/,/,/,11µM*,-31%,/
Cc1ccc(-c2nc(N/N=C/c3ccncc3)c3ccccc3n2)cc1,?,2µM*,?,0.076µM*,-24%,?
O=C(N/N=C/c1ccsc1)C1CC1,9%,12%,0%,-10%,/,3%
COc1cccc(NC(=O)c2ccccc2-c2nc(-c3cccc(C)c3)no2)c1,?,26%,1%,17µM*,-5%,1%
Cc1ccc(N(Cc2ccccc2)C(=O)c2cccc(F)c2)cc1,-1%,-7%,18%,13µM*,/,-2%
CCOc1ccccc1NC(=O)Nc1nnc(N(C)Cc2ccccc2)s1,/,/,/,-8%,/,/
CC(C)(C)C1CCc2c(sc(NC(=O)c3ccco3)c2C(N)=O)C1 (centres undefined),?,2.8µM*,?,0.43µM*,-60%,8%
Cc1cc2ccccc2c(=O)[nH]1,-4%,-3%[1.84 µM],5%,1%,14%,8%
Cc1cc(N2C(=O)[C@@H]3[C@H](C2=O)[C@@H]2C[C@H]3C(Br)C2Br)no1 (some centres undefined),1%,-1%,-2%,2%,/,9%

# From PubChem BioAssay
